Test systems include HCT-15 colon; HT29 colon; SNB-75 CNS; SNB-19 CNS; U251 CNS; PC-3 prostate; SK-MEL-5 melanoma; UACC-62 melanoma; LOX IMVI melanoma; SK-MEL-28 melanoma; SK-MEL-2 melanoma; EKVX NSCLC; SN12C renal; UO-31 renal; TK-10 renal; ACHN renal; CAKI-1 renal; A498 renal; CCRF-CEM leukemia; MOLT-4 leukemia.
Common to all, as to assay: NCI-60 one-dose screen, 48 h (100 = growth as untreated, 0 = no growth, -100 = all killed)
Common to all, as to conditions: 10 µM unless noted

Several values for one entry are separate records, joined by “and”; a condition that tells them apart may be missing. Equal values may be shown once. Compounds without any hit were thinned out: in the full panel of roughly 83,000, 20% have a hit.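 Percent growth is the endpoint: 0 to 100 indicates growth inhibition (40 means 60% inhibition), 0 means no net growth, and negative values indicate cell death.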 Unmarked numbers belong to inactive results. Activity calls are given as the source filed them. Rule for the calls: active = growth percent below 10; inactive = the rest.

For `O=C(/C=C/c1ccc(Cl)s1)c1ccc(Cl)s1`, the growth was 88.2% and 90.7% with HCT-15 colon; 74.5% and 94% with HT29 colon; 106% and 102% with SNB-75 CNS; 94.6% and 99.5% with SNB-19 CNS; 92.8% and 93.3% in the assay with U251 CNS; 92.6% and 105% in the assay with PC-3 prostate. The growth with SK-MEL-5 melanoma was 96% and 96.6%; with UACC-62 melanoma, 94.7% and 99.6%; in the assay on LOX IMVI melanoma, 78.8% and 87.8%; with SK-MEL-28 melanoma it was 103% and 112%; in the assay with SK-MEL-2 melanoma, 100% and 109%; with EKVX NSCLC, 98.3%. The growth is 93.3% and 91% in the assay on SN12C renal; 82.8% in the assay on UO-31 renal; 94.9% and 88.9% in the assay on TK-10 renal; 93.9% and 101% in the assay on ACHN renal; 92.4% with CAKI-1 renal; 97.8% with A498 renal. The growth with CCRF-CEM leukemia was 94.8% and 90.7%; in the assay on MOLT-4 leukemia, 95.1% and 88.9%.

Consider `Cc1[nH]c(C(=O)Nc2nc3ccc(NC(=O)CCN)cc3s2)c(Cl)c1Cl`, for which the growth was 83.2% in the assay on HCT-15 colon; 88.9% in the assay with HT29 colon; 81.6% with SNB-75 CNS; 78.6% with SNB-19 CNS; 47.1% with U251 CNS; 65.5% in the assay with PC-3 prostate. In addition, the growth with SK-MEL-5 melanoma was 83.8%; with UACC-62 melanoma, 44.4%; in the assay with LOX IMVI melanoma, 19.7%; in the assay with SK-MEL-28 melanoma, 97.8%; in the assay on SK-MEL-2 melanoma, 96.4%; with EKVX NSCLC, 76.3%. In addition, the growth in the assay on SN12C renal was 65.4%; in the assay with UO-31 renal, 80.4%; with TK-10 renal it was 113%; with ACHN renal it was 43.2%; in the assay on CAKI-1 renal, 31.5%; with A498 renal, 65.3%. The growth with CCRF-CEM leukemia is 15.3%; in the assay on MOLT-4 leukemia it was 12.9%.

In the case of `CC/C(=C(/c1ccc(O)cc1)c1ccc(OCCN2CCCCCC2)cc1)c1ccc(Cl)cc1`, the growth in the assay with HCT-15 colon was 31.5%; with HT29 colon it was 14.2%; in the assay on SNB-75 CNS, 88.7%; with SNB-19 CNS, 80.2%; in the assay with U251 CNS, 50.7%; in the assay with PC-3 prostate, 27.8%. The growth with SK-MEL-5 melanoma is 67%; in the assay with UACC-62 melanoma, 83.2%; with LOX IMVI melanoma, 67.7%; in the assay on SK-MEL-28 melanoma it was 58.5%; with SK-MEL-2 melanoma, 96.5%; with EKVX NSCLC, 91.9%. Besides, the growth was 74.5% in the assay with SN12C renal; 65.7% in the assay with UO-31 renal; 91.6% in the assay with TK-10 renal; 99.9% in the assay with ACHN renal; 95.8% with CAKI-1 renal; 97.7% in the assay with A498 renal. Besides, the growth with CCRF-CEM leukemia is 20.7%; in the assay with MOLT-4 leukemia, 17%.

Take `Nc1c(C(=O)Nc2ccncc2)sc2nc3c(cc12)CCCCCCCC3`: the growth with HCT-15 colon is -82.2% (active); in the assay with HT29 colon, -92.6% (active); in the assay on SNB-75 CNS, -96.2% (active); with SNB-19 CNS, -77.1% (active); in the assay with U251 CNS it was -89.2% (active); in the assay on PC-3 prostate it was -18.9% (active). Also, the growth in the assay with SK-MEL-5 melanoma is -96.1% (active); in the assay with UACC-62 melanoma, -94.9% (active); in the assay on LOX IMVI melanoma, -84.7% (active); in the assay on SK-MEL-28 melanoma, -91.4% (active); in the assay on SK-MEL-2 melanoma it was -86.7% (active); in the assay on EKVX NSCLC, -31.2% (active). Further, the growth was -65.1% (active) in the assay with SN12C renal; -95% (active) with UO-31 renal; -75.6% (active) in the assay on TK-10 renal; -98.8% (active) in the assay with ACHN renal; -94.8% (active) in the assay on CAKI-1 renal; -9% (active) in the assay with A498 renal. Moreover, the growth is -37.9% (active) in the assay with CCRF-CEM leukemia and -40.6% (active) in the assay with MOLT-4 leukemia.

For `COc1ccc(Oc2nc(Nc3ccc(N4CCOCC4)cc3)ncc2NC(=O)c2cc(OC)cc(OC)c2)cc1`, the growth with HCT-15 colon is 67.7%; with HT29 colon, 72%; with SNB-75 CNS, 79.1%; with SNB-19 CNS, 87.4%; with U251 CNS, 82.7%; in the assay on PC-3 prostate, 67.5%. Further, the growth in the assay with SK-MEL-5 melanoma is 77.2%; in the assay with UACC-62 melanoma, 87.8%; with LOX IMVI melanoma, 84.7%; with SK-MEL-28 melanoma it was 100%; in the assay on SK-MEL-2 melanoma, 95.4%; in the assay with EKVX NSCLC it was 94.8%. The growth in the assay on SN12C renal was 89%; in the assay on UO-31 renal, 55.5%; in the assay on TK-10 renal it was 103%; in the assay with ACHN renal, 86.1%; in the assay with CAKI-1 renal it was 100%; in the assay on A498 renal, 8.34% (active). For the same molecule, the growth in the assay with CCRF-CEM leukemia was 70%; with MOLT-4 leukemia it was 53.3%.

In the case of `CNC(=O)c1cc(Oc2ccc3nc(NC(=O)Nc4ccc(C(F)(F)F)cc4)sc3c2)ccn1`, the growth is 54.2% in the assay with HCT-15 colon; 78.4% in the assay with HT29 colon; 29.1% with SNB-75 CNS; 79.3% with SNB-19 CNS; 22.4% in the assay on U251 CNS; 58.8% in the assay on PC-3 prostate. Further, the growth was 56.9% in the assay on SK-MEL-5 melanoma; 56% in the assay with UACC-62 melanoma; 48.1% with LOX IMVI melanoma; 68.9% in the assay with SK-MEL-28 melanoma; 92.9% in the assay with SK-MEL-2 melanoma; 53.5% with EKVX NSCLC. In addition, the growth is 71.1% in the assay on SN12C renal; 65% with UO-31 renal; 55.3% in the assay with TK-10 renal; 73.4% in the assay with ACHN renal; 92% in the assay on CAKI-1 renal; 98.8% with A498 renal. Also, the growth is 68.1% with CCRF-CEM leukemia and 73.3% with MOLT-4 leukemia.

In the case of `[2H]C([2H])([2H])Oc1cccc(/C=C/C(=O)/C=C(/C=C/c2cccc(OC([2H])([2H])[2H])c2OC([2H])([2H])[2H])OB(F)F)c1OC([2H])([2H])[2H]`, the growth with HCT-15 colon was 58.3%; with HT29 colon, 86.3%; in the assay on SNB-75 CNS, 55.2%; in the assay on SNB-19 CNS, 89.1%; in the assay with U251 CNS it was 58.8%; in the assay on PC-3 prostate, 74.3%. Further, the growth with SK-MEL-5 melanoma was 98.6%; with UACC-62 melanoma, 66.6%; in the assay with LOX IMVI melanoma it was 54.6%; in the assay with SK-MEL-28 melanoma it was 88.5%; in the assay with SK-MEL-2 melanoma, 116%; in the assay with EKVX NSCLC it was 93.6%. Moreover, the growth in the assay with SN12C renal is 74%; in the assay on UO-31 renal, 51.5%; in the assay with TK-10 renal, 99.9%; with ACHN renal, 51.5%; with CAKI-1 renal, 58.1%; in the assay on A498 renal it was 117%. The growth with CCRF-CEM leukemia is 4.12% (active); with MOLT-4 leukemia, 15.6%.

Values taken from PubChem BioAssay (NCI).
